In PubChem BioAssay AID1822 (The Scripps Research Institute Molecular Screening Center, 2009):
Hit rate of the full screen: of about 290,000 compounds, about 3,500 (1.2%) were called active.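 Rule for the calls: active = inhibition above the campaign mean inhibition over all tested compounds plus 3 SD (cut at about 28% in these data); inactive = the rest.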 The entries come from a sample that favours actives as a whole.

What follows are compounds tested on M18 aspartyl aminopeptidase (Plasmodium falciparum 3D7) (assay: inhibition of P. falciparum M18 aminopeptidase – biochemical, QFRET, recombinant enzyme, primary screen (AID 1822;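 note: 0% = plate median of test compound wells and 100% = 2 mM ZnCl2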)). Conditions: recombinant PfM18AAP, H-Glu-NHMec fluorogenic cleavage; at 7.35 µM; stronger effect = higher value.

inhibition, inactive:
COc1cccc(C2Nc3cccc4cccc(c34)N2)c1 -7.19%, CCOC(=O)[C@@H]1[C@H]2COc3cc(OC)ccc3[C@@H]2N2C(=O)N(c3cccc(C)c3)C(=O)[C@@]12C -13.2%, Cc1ccc(CNC(=O)C(=O)c2cn(CC(=O)N3CCCC3)c3ccccc23)cc1 2.97%, COc1ccccc1N1CCN(/N=C/c2ccc(O)cc2O)CC1 9.99%, C=CCC1(CC=C)CCCN1C(=O)c1cc(COc2ccc(-n3cncn3)cc2)on1 -14.1%, Cc1nnc(N/N=C/c2ccccn2)[nH]c1=O 8.17%, Cc1cnc(NC(=O)CSc2nnc(C)s2)s1 -8.35%, COc1ccccc1NC(=O)CCC(=O)N1CC(C)Oc2ccc(C)cc21 (centres undefined) -4.62%, COc1ccccc1OCc1nc2ccccc2s1 2.93%, CN(C)c1ccnc2sc(C(=O)c3ccccc3)c(N)c12 1.38%, CC(=O)c1ccc(N2CCN(C(=O)C3CCN(S(=O)(=O)c4ccc5c(c4)CC(C)N5C(=O)C4CC4)CC3)CC2)cc1 (centres undefined) -0.32%, OCCNc1nc2ccccc2n1-c1ncnc2sc3c(c12)CCC3 -6.82%, O=C(CN1CCN(c2ccccc2)CC1)Nc1ccc(F)cc1 -1.61%, CC(=O)N1c2ccc(S(=O)(=O)N3CCC(C(=O)N4CCN(c5ccccc5)CC4)CC3)cc2CC1C (centres undefined) 5.96%, Cc1cc(N/N=C/c2ccccc2F)c2ccccc2n1 3.64%, C#CCOc1ccc(/C=C2/C(=O)NN(c3ccccc3)C2=O)cc1OC 22%, Cc1cc(N2CCOCC2)nc(-c2ccc(Br)cc2)n1 -2.46%, Cc1ccc(-c2noc(CN3CCN(Cc4ccccc4)CC3)n2)cc1 -2.79%, CCOC(=O)C1(Cc2cccc(OC)c2)CCCN(C(=O)CCSC)C1 (centres undefined) -2.88%, COc1ccc(C(CNC(=O)COc2ccc([N+](=O)[O-])cc2)N2CCCCC2)cc1 (centres undefined) -7.22%, O=c1c2ccccc2ncn1/N=C/c1ccccc1 1.08%, Cc1ccc(-n2[nH]c(C)c(/C=N/NC(=O)c3cccc([N+](=O)[O-])c3)c2=O)cc1C 1.83%, CCN(CC)c1ccc(C(=O)NNC(=O)CCc2nc3ccccc3c(=O)[nH]2)cc1 -7.26%, O=C1C2C3C=CC(C4CC34)C2C(=O)N1/N=C/c1ccc(-c2ccccc2[N+](=O)[O-])o1 (centres undefined) -5.14%, CC(=O)c1cccc(NC(=O)C2COc3ccccc3O2)c1 (centres undefined) -8.5%, CSc1ccc(S(=O)(=O)NCc2ccc(Cl)cc2)cc1 5.25%, O=C(COc1ccccc1Cl)N1CCCCCCC1 5.5%, COc1ccc(NC(=S)N2CCCC(CO)C2)c(OC)c1 (centres undefined) 1.11%, COc1cccc(C(=O)Nc2nnc(S(=O)(=O)N3CCOCC3)s2)c1 1.13%, CC(=O)N1c2ccc(S(=O)(=O)NCCC(=O)N(C)C3CCCCC3)cc2CC1C (centres undefined) 0.68%, Cc1cccc(C(=O)NC(=S)N(C)C2CCCCC2)c1 7.02%, NC(=O)c1c(NC(=O)c2ccccc2)sc2c1CCCC2 1.26%, Cc1cc(C)c(S(=O)(=O)Nc2c(C)n(C)n(-c3ccccc3)c2=O)cc1[N+](=O)[O-] 1.79%, CCS(=O)(=O)C1=NSC2=NC(=O)/C(=C\c3ccc(OS(=O)(=O)c4ccccc4)cc3)C(=N)N21 5.46%, CC(=O)c1ccc(NC(=O)CCNS(=O)(=O)c2cc(Br)cnc2N)cc1 -3.06%, Fc1cc(F)c2nc(Nc3nc4c(F)cccc4s3)sc2c1 -6.75%, CCOC(=O)N1CCN(Cc2nc3cc(NC(=O)CC)ccc3n2CC)CC1 -7.14%, CC(C)(C)NC(=O)NC(=O)COC(=O)C1c2ccccc2Oc2ccccc21 6.75%, O=C(NNC(=O)C1CCCC1)c1ccc(F)cc1 3.26%, CCN(CC)c1ccc2cc(C(N)=O)/c(=N\NC(=O)c3ccncc3)oc2c1 17.2%, Cc1[nH]c(C)c(S(=O)(=O)N2CCN(c3cccc(C(F)(F)F)c3)CC2)c1C(=O)N1CCCCC1 3.83%, O=C(Nc1ccc(F)cc1)C1CCCN(S(=O)(=O)c2ccc(-n3cnnn3)cc2)C1 (centres undefined) -11.3%, O=C(CCCN1C(=O)/C(=C/c2cccs2)SC1=S)Nc1ccc(O)cc1 1.87%, CCC(C)(C)NC(=O)C(c1ccc(O)cc1)N(Cc1ccco1)C(=O)CCC(=O)Nc1ccccn1 (centres undefined) -14.9%, CCOC(=O)c1c(C)[nH]c(C)c1S(=O)(=O)NCCCc1ccco1 -16.1%, Oc1ccc(Br)cc1/C=N/Nc1ccccn1 15.5%, Cc1ccc(-c2cc(C(=O)NCc3cn(C)nc3C)c3cc(Br)ccc3n2)cc1 0.33%, CC(C)(C)SCCSC1=CC(=O)CC(c2ccccc2)C1 (centres undefined) -7.92%, O=C(Nc1ccc2sc3ccccc3c(=O)c2c1)c1ccccc1Cl 3.74%, COc1ccc(NC(=O)ON=C2c3ccccc3-c3ccccc32)cc1 -2.03%, COc1ccc(CCOC(=O)CNC(=O)c2ccc(Cl)cc2Cl)cc1 2.28%, Cc1ccc(/C=N/NC(=O)CSc2ccccn2)o1 5.97%, Cc1c(C)c(C)c2[nH]c(=S)[nH]c2c1C -2.04%, O=C(CN1CCN(c2ccc(F)cc2)CC1)Nc1ccccc1 -7.36%, O=C(CCn1nnc2ccccc21)OCC(=O)c1ccc([N+](=O)[O-])cc1 21.8%, CCCOc1ccc(C2NC(=O)NC(c3ccccc3)=C2C(C)=O)cc1OCC (centres undefined) -0.97%, Cc1cc(N2CCN(c3ccccc3)CC2)nc(N2CCOCC2)n1 -12.7%, Cc1cc(NS(=O)(=O)c2ccc(NC(=O)C(C)Oc3cccc(C)c3C)cc2)nc(C)n1 (centres undefined) 1.85%, Cc1cc(C)c2nc(N(CCN(C)C)C(=O)/C=C/c3cccs3)sc2c1 0.71%, CCn1c2ccc(F)cc2c2nnc(SCCN3CCOCC3)nc21 10.1%, CCC(C)NC(=O)CSC1=Nc2ccccc2C2=NC(CCC(=O)NCc3ccco3)C(=O)N12 (centres undefined) -0.47%, O=C(Nc1sc2c(c1C(=O)O)CCC2)c1ccccc1F -1.52%, CCC(=O)NC(Nc1cc(C)ccn1)(C(F)(F)F)C(F)(F)F -6.4%, O=C(Nc1ccc(C(=O)NCc2ccccc2Cl)cc1)C1=CSCCO1 2.51%, COc1ccc(CN2CCN(C(=O)CCC(=O)Nc3nnc(C(C)C)s3)CC2)cc1F 0.79%, [2H]C(CCOS(N)(=O)=O)c1ccccc1 (centres undefined) -1.1%, Cn1ncc(Br)c1C(=O)NC1CCCC1 -2.67%, CCOc1ccc(C2C(C#N)=C(N)N(N(C)C)C3=C2C(=O)CCC3)cc1 (centres undefined) 8.27%, CCOc1ccc(C(=O)CCN2CCOCC2)cc1 -12.6%, COc1ccc(-c2csc(Cc3nc(O)cs3)n2)cc1 8.2%, CCOc1ccc(CCNC(=O)CCc2nnc3ccc(N4CCCC4)nn23)cc1OCC -5.76%, Cc1ccc(OCC(=O)Nc2ccc(C(=O)O)cc2NC(=O)COc2ccc(C)c(C)c2)cc1C 0.26%, Cc1ccnc(SCC(N)=O)n1 3.17%, Cc1nnc(N/N=C/c2cccs2)[nH]c1=O 0.78%, CC(=O)Nc1ccc(NC(=O)[C@@H](NC(=O)c2cccc(C)c2)C(C)C)cc1 -0.5%, Cc1nc(N=C(N)N)nc2c(C)cccc12 3.01%, Cc1ccc(S(=O)(=O)N(CC(=O)NN=C2CCN(C)CC2)c2ccc(F)cc2)cc1 -4.43%

inhibition, active:
Oc1c(C(c2ccco2)N2CCC3(CC2)OCCO3)sc2ncnn12 (centres undefined) 35.8%, O=C(CO/N=C/c1ccccc1O)NNC(=O)c1ccccc1Cl 43.1%, Cc1cc(C)nc(Nc2ncn[nH]2)n1 70.4%, Cc1ccc(-c2ccc(/C=C(\C#N)C(N)=S)o2)c([N+](=O)[O-])c1 34%, COc1cc(/C=C2/C(=O)NN(c3cccc(Cl)c3)C2=O)cc(Br)c1O 32.2%, O=C(CN1CCN(c2ccc(O)cc2)CC1)Nc1cc(S(=O)(=O)N2CCOCC2)ccc1Cl 30.2%, Oc1ccc(N=Cc2c(O)ccc3ccccc23)cc1 28.4%, CCOc1cccc(/C=N/NC(=S)NCCN2CCOCC2)c1O 37.6%, COc1cc(C2/C(=C(\O)c3ccc4c(c3)CC(C)O4)C(=O)C(=O)N2Cc2ccco2)ccc1O (centres undefined) 45.6%, C/C(=C\C(=O)c1ccccc1)Nc1cccc(O)c1 31%, CC1(C)CC(=O)C/C(=N\NC(=O)c2cccs2)C1 38.3%, S=C(c1ccc(-c2ccccc2)o1)N1CCCCC1 30.8%, COc1ccc(C(=O)NNC(=O)c2cnccn2)cc1[N+](=O)[O-] 28.7%, O=C(CN1CCN(c2ccc(O)cc2)CC1)Nc1ccc(-c2ccccc2)cc1 42%, NC(=O)c1c(NC(=O)CSc2nnc(-c3ccco3)n2N)sc2c1CCCC2 34.4%, c1ccc2c(c1)OCC(c1nn3cnnc3s1)O2 (centres undefined) 55.2%, ONC(=Nc1ccccc1)c1ccccc1Cl 40.1%
